# A selection: hits, their analogues and other compounds. The true share with any hit is near 4.6%.
# Cav32 inh = Cav3.2 calcium influx blockers – cell-based, Fluo-4 calcium fluorescence, FDSS, MLSMR library, primary screen | Voltage-dependent T-type calcium channel subunit alpha-1H (Homo sapiens), O95180 | Cav3.2-expressing cells; hits give low values | B-score at 10 µM | actives 4% (n = 100,000);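 active = single-dose well whose peak fluorescence ratio is a statistical outlier from its plate by either plate-standardised score or position-corrected B-score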
# NFkB transloc pot = enhancers of NFkB p65 translocation in HUVEC – imaging, IL-1B stimulus, high-content imaging, primary screen; HUVEC IL-1B NFkB p65 nuclear translocation imaging; activation, % at 2 µM; actives 0.3% (n = 94,000); AID 819, 2007;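 active = activation above 40%, about the mean plus 3 SD, also judged a hit on visual image review; inconclusive = activation above 40% but not a hit on visual review; inactive = activation not above 40% and no visual hit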;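 also: percent activation is computed from the nuclear over cytoplasmic p65 intensity ratio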
# sEH activator = soluble epoxide hydrolase activators, primary screen, biochemical, human sEH; purified human sEH enzymatic activity, activator screen; activation, % at 2 µM; AID 717, 2007; actives 0.04% (n = 91,000); Bifunctional epoxide hydrolase 2 (Homo sapiens), P34913; in the data active = activation above about 37%
# Target sequence (P34913 whole entry, looked up): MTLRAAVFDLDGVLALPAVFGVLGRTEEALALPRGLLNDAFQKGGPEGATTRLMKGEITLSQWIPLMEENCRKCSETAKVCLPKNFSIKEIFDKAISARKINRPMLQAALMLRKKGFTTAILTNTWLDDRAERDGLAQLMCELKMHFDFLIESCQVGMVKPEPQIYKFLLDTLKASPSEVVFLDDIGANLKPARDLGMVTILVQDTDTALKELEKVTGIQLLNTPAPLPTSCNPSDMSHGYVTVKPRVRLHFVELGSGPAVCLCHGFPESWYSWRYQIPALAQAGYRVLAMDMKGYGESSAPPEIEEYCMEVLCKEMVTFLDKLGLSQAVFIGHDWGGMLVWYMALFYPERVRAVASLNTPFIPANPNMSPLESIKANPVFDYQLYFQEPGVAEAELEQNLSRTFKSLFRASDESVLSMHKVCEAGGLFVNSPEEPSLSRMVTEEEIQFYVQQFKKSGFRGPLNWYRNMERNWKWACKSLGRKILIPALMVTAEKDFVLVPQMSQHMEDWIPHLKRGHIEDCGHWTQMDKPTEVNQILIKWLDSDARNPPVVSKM
# IL1B cytotox = cytotoxicity in IL-1B stimulated HUVEC, primary screen, cytotoxicity control for IL-1B NFkB translocation project, imaging, Hoechst nuclear count, IL-1B stimulus. HUVEC cell count loss. cell count reduction, % at 2 µM. actives 0.41% (n = 94,000). AID 845, 2007;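 active = cell count reduction more than 3 SD above the screen-wide mean, cut at about 70% in these data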
# IL1B NFkB inh = inhibitors of IL-1B driven NFkB p65 nuclear import, primary screen, imaging, HUVEC, IL-1B stimulus, high-content imaging; HUVEC IL-1B NFkB p65 nuclear translocation imaging; inhibition, % at 2 µM; actives 0.43% (n = 94,000); AID 796, 2007;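 active = inhibition above about 30% together with a positive call from visual inspection of the well image, limit read from the data; inconclusive = inhibition above a set limit but visual check negative; inactive = inhibition not above a set limit, visual check negative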;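 also: nuclear over cytoplasmic p65 intensity ratio measured by imaging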
# sEH inhibitor = soluble epoxide hydrolase inhibitors, primary screen, biochemical, human sEH. Bifunctional epoxide hydrolase 2 (Homo sapiens), P34913. recombinant human sEH enzymatic activity assay. inhibition, % at 2 µM. actives 0.34% (n = 91,000). AID 707, 2007; in the data active = inhibition above about 80%
# A number is an active result; . = inactive; ? = inconclusive; / = no result given.
SMILES,Cav32 inh,NFkB transloc pot,sEH activator,IL1B cytotox,IL1B NFkB inh,sEH inhibitor
Cc1cccc(C)c1N(CC(=O)Nc1cc(Cl)ccc1Oc1ccccc1)S(C)(=O)=O,-5.6,.,.,.,.,.
Cc1cc(C(=O)CN2C(=O)NC3(CCCc4ccccc43)C2=O)c(C)n1Cc1ccco1 (centres undefined),.,.,.,.,.,.
O=C(Nc1cccc2ccccc12)c1ccc(Cn2cc(Cl)cn2)cc1,-3.9,.,.,.,.,.
CN(C)S(=O)(=O)N(CC(=O)Nc1ccccc1)c1ccccc1,.,.,.,.,.,.
CC(/C=N/Nc1nnc2c(n1)[nH]c1ccccc12)=C\c1ccco1,.,64.6,.,.,.,.
CS(=O)(=O)N1CCC(C(=O)Nc2ccc(F)cc2F)CC1,.,/,/,/,/,/
COc1ccc(NC(=O)C2CCCN(S(=O)(=O)c3ccc(C)cc3)C2)cc1OC (centres undefined),.,.,.,.,.,.
COc1ccc(O)c(-c2cc(-c3cccc(Br)c3)n[nH]2)c1,/,.,.,.,.,.
CCCCOC(=O)C1=C(C)NC2=C(C(=O)CCC2)C1c1cc(OC)ccc1OC (centres undefined),/,.,.,.,.,.
COC(=O)CCCC1=CC2=C(c3ccccc3)C(=O)C(C)(OC(=O)C3CCCC3)C(=O)C2=CN1CC1CC1 (centres undefined),.,/,/,/,/,/
CC(=O)Nc1ccc(SCC(=O)OCC(=O)NC(=O)NCc2ccco2)cc1,/,.,.,.,.,.
CC(=O)OC(C(=O)NCS(=O)(=O)c1ccc(C)cc1)c1cccnc1 (centres undefined),.,.,.,.,.,.
N#Cc1ccccc1Cn1c(-c2cscn2)nc2ccccc21,.,.,.,.,.,.
Cc1cc(Oc2ccc(C#N)cc2)nc(N2CCOCC2)n1,.,.,.,.,37,.
CCOC(=O)C(NS(=O)(=O)c1ccccc1)(C(F)(F)F)P(=O)(OC(C)C)OC(C)C (centres undefined),.,.,.,.,.,.
Cc1nn(-c2ncc(C(F)(F)F)cc2Cl)c(=O)n1-c1ccccc1Cl,.,.,.,.,31.4,.
Cc1cc(=O)oc2cc(OC(=O)CCN3C(=O)c4ccccc4C3=O)ccc12,.,.,.,.,.,.
Cc1ccc(CSc2nc3ccccc3cc2C=O)cc1,.,.,.,73,36,.
COc1ccc(-c2ccc(C)cc2)cc1[C@H]1[C@H]2C=CC[C@@H](C)[C@@H]2C(=O)N1Cc1ccccc1,.,/,/,/,/,/
Cc1cc(C)nc(SCc2nnc(SCC(=O)Nc3nc(-c4ccccc4)cs3)n2C)n1,.,.,.,.,.,.
CCOC(=O)N1CCN(C(=O)CSc2nnc(COc3ccc(Cl)cc3)o2)CC1,-3.2,/,/,/,/,/
O=C(CN1CCN(S(=O)(=O)c2ccccc2)CC1)Nc1cccc(C(F)(F)F)c1,-7.7,.,.,.,.,.
Cc1ccc(-c2noc(CCC(=O)NCCN3CCOCC3)n2)cc1,.,.,.,.,.,.
NC(=O)CSc1nnc(-c2ccncc2)n1-c1ccc(Cl)cc1,.,/,/,/,/,/
Cn1cc(C(=O)c2ccc(Cl)cc2Cl)cc1C(=O)N/N=C(\N)COc1ccc(F)cc1,-6.1,.,.,.,.,.
SMILES,Cav32 inh,NFkB transloc pot,sEH activator,IL1B cytotox,IL1B NFkB inh,sEH inhibitor
Cc1ccc(-c2csc(NC(=O)CSc3nc(C)cs3)n2)cc1,-4.6,.,.,.,.,.
Cc1cc(C(=O)Nc2sc3c(c2C#N)CCCCC3)cs1,.,.,.,.,.,.
CCn1cc(/C=N/NC(=O)c2ccc3c(c2)OCO3)c(C)n1,.,.,.,.,.,.
O=c1cc(-c2ccccc2)[nH]n1-c1nc2ccccc2[nH]1,-5.6,.,.,.,.,.
Cc1occc1-c1nnc(SCC(=O)Nc2ccccc2)n1C(C)c1ccccc1 (centres undefined),-4.27,/,/,/,/,/
Cc1ccc(CCNC(=O)C2CCCN(S(=O)(=O)c3cccc4nsnc34)C2)cc1 (centres undefined),.,.,.,.,.,83
CCC1(CC)C(=O)C2=C3C1[C@H](C(=O)OC)C=C(C(=O)OC)C[C@H]3n1c(=O)n(C)c(=O)n1[C@H]2C (some centres undefined),.,/,/,/,/,/
Cn1c(CSc2nc3ccc(Br)cc3[nH]2)nc2ccccc21,.,.,.,.,.,.
CCOC(=O)c1[nH]c2ccc(F)cc2c1NC(=O)C(C)N1CCc2cc(OC)c(OC)cc2C1 (centres undefined),.,.,.,.,.,.
Cc1ccc(CNC(=O)CN2CCCC(C)C2)cc1 (centres undefined),.,.,.,.,.,.
CCOCCCn1c(=NC(=O)c2cccnc2)c(C(=O)OCC)cc2c(=O)n3ccccc3nc21,4.2,.,.,.,.,.
CS(=O)(=O)N(CC(=O)Nc1cc(Cl)ccc1Cl)c1ccccc1Cl,-4.7,.,.,.,.,.
CCCc1cc(C(=O)Nc2nccs2)cs1,.,.,.,.,.,.
Cc1ccc(-c2noc(CCC(=O)NCCN3CCc4ccccc4C3)n2)cc1,-7.1,.,.,.,.,.
CC(C)CC(=O)N1CCC(O)(CS(=O)(=O)Cc2ccc(Cl)cc2)CC1,.,.,.,.,.,.
CCn1c(COc2cccc(C)c2)nnc1SCC(=O)Nc1cccc(C(=O)OC)c1,.,.,.,.,.,.
CCCOc1cccc(NC(=O)c2c(-c3ccccc3)noc2C)c1,-4.9,.,.,.,.,.
COc1ccc(S(=O)(=O)N2CCN(CC(=O)Nc3ccc(F)c(F)c3)CC2)cc1,-4.9,.,.,.,.,.
CC12CCC(C(=O)Nc3ccc(SC(F)F)cc3)(CC1=O)C2(C)C (centres undefined),.,.,.,.,.,.
O=C(CC(c1ccccc1)c1ccccc1)OCn1nnc2ccccc2c1=O,-4.9,.,.,.,.,.
Cc1ccc2c(c1)nnn2C1CCN(C(=O)NC23CC4CC(CC(C4)C2)C3)CC1,.,.,.,.,.,85
Cc1ccc(S(=O)(=O)N2CCN(C)CC2)c(C)c1N(C)S(=O)(=O)c1ccc(Cl)cc1,.,.,.,.,.,.
O=C(CSc1nnc(CNc2ccc(F)cc2)o1)N1CCCc2ccccc21,-5.3,/,/,/,/,/
CCn1c(SCc2ccc(F)cc2)nnc1C1CCN(S(=O)(=O)c2ccc(OC)cc2)CC1,.,.,.,.,.,.
CCOc1ccccc1N1C(=O)c2ccc(C(=O)Nc3cccnc3)cc2C1=O,-2.9,.,.,.,.,.
Cc1cccc(N2CCN(C(=O)C3CCN(S(=O)(=O)c4cccc5nsnc45)CC3)CC2C)c1 (centres undefined),-3.4,.,.,.,.,.
CCn1c(CSc2nc3ccccc3s2)nnc1SCC(=O)c1ccc(O)c(O)c1,.,.,.,.,.,.
